ALR inh = human ALR oxidase inhibition via reduced H2O2; P55789; purified ALR, DTT oxidation, H2O2 HRP-luminol luminescence; inhibition, % (concentration not given with the values); 290,000 tested, 3.8% active; AID 485317;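 active = mean replicate inhibition above about 79%, with every replicate also reaching it, limit read from the data; inconclusive = only one of the two criteria met; inactive = mean below limit and not every replicate reaching it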
PP5 primary = PP5 (human) phosphatase inhibition. inhibition, % at 6.7 µM. 320,000 tested, 0.18% active. P53041. purified PP5c, OMFP substrate fluorescence;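 active = inhibition above the campaign's mean inhibition across all tested compounds plus 3 SD, cut at about 9.5% in these data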;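 note: 0% = DMSO only and 100% = 100 µM cantharidin control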
PP1 counter = PP1-alpha (human) inhibition in PP5 counter-screen; P62136; purified PP1alpha, OMFP fluorescence; inhibition, % at 6.7 µM; 320,000 tested, 0.9% active; AID 2235;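 active = inhibition above the mean inhibition of all tested compounds plus 3 SD, computed separately for each screening campaign, cut at about 15% in these data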
Target sequence (P62136 whole entry, looked up): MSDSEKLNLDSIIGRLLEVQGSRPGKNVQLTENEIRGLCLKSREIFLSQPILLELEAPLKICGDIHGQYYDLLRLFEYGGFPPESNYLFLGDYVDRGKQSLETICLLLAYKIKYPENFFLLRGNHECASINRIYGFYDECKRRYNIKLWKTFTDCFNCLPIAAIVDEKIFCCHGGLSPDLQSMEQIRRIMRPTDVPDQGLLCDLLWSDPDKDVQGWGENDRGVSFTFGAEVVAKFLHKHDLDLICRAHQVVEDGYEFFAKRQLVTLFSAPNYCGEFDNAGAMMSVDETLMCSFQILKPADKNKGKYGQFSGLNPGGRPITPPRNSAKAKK
Calb FLC = C. albicans growth modulation with fluconazole; 300,000 tested, 0.57% active; AID 1979; growth inhibition, % (no concentration beside the values); C. albicans CaCi-2 (fluconazole-resistant clinical isolate) + fluconazole, Alamar Blue growth, 48 h;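 active = growth inhibition above about 58% in most replicates, limit read from the data, passing the limit was not always enough; inconclusive = exactly half the replicates above a set limit; inactive = most replicates below a set limit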;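 note: all wells also contain fluconazole at 8 µg/ml as a sub-toxic cotreatment; 0% = median of DMSO wells and 100% = median of geldanamycin control wells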
CSC inhib = blocks cancer stem cells. inhibition, % at 7.5 µM. cancer stem cell-like cells viability, luminescence. AID 2717. 300,000 tested, 1.1% active; in the data active = inhibition above about 75%; inconclusive = no clear call, values can overlap the other calls; tested in HMLE shEcad cells
An asterisk follows results filed as active; ? = inconclusive; / = not tested or not shown. Rows were chosen to be rich in hits. Some 5.4% of all compounds tested hit in one or more screens of this group.

SMILES	ALR inh	PP5 primary	PP1 counter	Calb FLC	CSC inhib
COc1cccc(NC(=O)CSc2nc3c(sc4ccccc43)c(=O)n2CCN(C)C)c1	100*	-3	9	-2	2
Cc1cc(C)nc(SCC(=O)Nc2ccc(S(=O)(=O)Nc3cc(C)on3)cc2)n1	15	0	-6	3	-7
CCOC(=O)N1CCC(NC(=O)CSCc2nc(-c3ccc(OCC)cc3)oc2C)CC1	99*	2	-1	3	-3
CCCC(C)NC(=O)c1ccc2[nH]c3c(c2c1)CC(C)CC3 (centres undefined)	12	4	-2	/	-1
Cc1ccc(-n2c(C)csc2=N)cc1	55	2	0	4	-12
O=C(NNC(=S)Nc1ccc(Cl)cc1)c1cccs1	97*	0	-2	20	-9
CC(=O)Nc1ccc(Nc2cc(C(C)C)nc3c(-c4ccccc4)c(C)nn23)cc1	0	2	2	11	84*
Cc1onc(-c2ccccc2)c1C(=O)Nc1nc2c(s1)CCCC2	-6	2	3	-16	/
Cc1ccc(-c2csc3n[nH]c(=S)n23)cc1	98*	0	-2	12	-10
CCc1cc(=O)[nH]c(SCc2cccc3ccccc23)n1	98*	2	1	0	-17
Cc1ccccc1N1CCN(C2CCCN(C(=O)c3cnsn3)C2)CC1 (centres undefined)	86*	2	-2	-3	-9
COc1ccc(OC)c(-c2cc(C3CCN(c4ncccc4[N+](=O)[O-])CC3)[nH]n2)c1	-9	5	-2	8	/
CCOc1ccc2nc(SCC(=O)Nc3ccc4c(c3)OCCO4)[nH]c2c1	-4	2	3	0	-8
O=C(N/N=C/c1cc(Br)ccc1O)c1ccncc1	/	3	-2	-18	3
Cc1cc(C)n(CC(=O)NCCC2=CCCCC2)n1	4	1	-4	-1	-10
O=[N+]([O-])c1cccc(N/N=C/c2cccc(O)c2O)c1	100*	3	1	-1	37
Cc1c(C(=O)c2ccc(Cl)cc2[N+](=O)[O-])c2ccccn2c1CCC#N	95*	5	3	-10	?
CCCNS(=O)(=O)c1ccc(OCC(=O)NCCC2=CCCCC2)cc1	-6	1	1	0	-5
Cc1ccc(-c2nn(-c3ccccc3)cc2C=C2C(=O)CC(C)(C)CC2=O)cc1	46	-1	-2	-4	0
CCNC(=O)NC(=O)C(C)Sc1ccc2c(c1)OCCO2 (centres undefined)	98*	1	-1	/	-1
O=C(c1cc2ccccc2o1)N1CCCCCC1	6	1	-2	-8	8
O=C(Nc1cccc(S(=O)(=O)N2CCCCC2)c1)c1ccccc1NS(=O)(=O)c1ccc(F)cc1	-2	9	10	54	50
Cc1ncc(CO)c(/C=N/NC(=S)Nc2ccc(F)cc2)c1O	68	-1	2	1	/
CC(=NC1CCCC1)c1c(C)[nH]n(-c2nc3ccccc3s2)c1=O	93*	0	9	19	-8
CC(C)CC(=O)NCc1ccc2[nH]c3c(c2c1)CCCC3	22	0	2	119*	/
SMILES	ALR inh	PP5 primary	PP1 counter	Calb FLC	CSC inhib
CCOC(=O)c1cc([N+](=O)[O-])c([N+](=O)[O-])cc1NC(C)=O	-9	2	4	106*	46
CCOCCCNCc1cc(Br)ccc1OCc1ccccc1	16	1	-4	-29	6
COCCNC(=S)NCc1ccc2[nH]c3c(c2c1)CCCC3	94*	2	-1	-5	-1
COc1ccc(/C=C(/NC(=O)c2ccc(OC)cc2)C(=O)NCCc2c[nH]c3ccccc23)cc1	-3	1	1	0	-1
CC(C)c1nn2c(N)c(/C=C3\C=Nc4ccccc43)c(=O)nc2s1	8	4	1	-1	-2
N#C/C(=C/c1ccc(N2CCOCC2)o1)c1ccc(Br)cc1	92*	-2	-1	-9	31
CN(C)c1ccc(/C=N/NC(=O)CNC(=O)c2ccncc2)cc1	98*	-3	7	10	-10
O=C(CSc1ccc2ccccc2c1)N1CCN(c2ccc(O)cc2)CC1	98*	1	-4	-15	91*
O=C(Nc1nccs1)c1ccc(COc2c(F)c(F)cc(F)c2F)o1	-6	0	-1	/	-6
CCOC(=O)c1c(NC(=O)CSc2nc3ccc(C)cc3[nH]2)sc2c1CC(C)(C)NC2(C)C	-3	0	-1	-4	78*
Cc1cccc(N2C(=O)N(c3ccccc3C)C3CS(=O)(=O)CC32)c1 (centres undefined)	-5	3	0	10	-17
CCc1c(C)nc2c(C#N)c[nH]n2c1=O	98*	0	2	-2	-15

From PubChem
